# Bioassay records from PubChem BioAssay.
# Only some compounds are listed: those with a hit (about 4.9% of all), similar ones and a draw of the others.
# Mdm2-MdmX inh: disrupts the human Mdm2-MdmX interaction | SaOS-2 split-luciferase Mdm2/MdmX complementation, luminescence | inhibition, % at 8 µM | 330,000 compounds, 3% hits;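 active = inhibition of at least 50% at 8 µM in the primary screen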
# Beta apoptosis: blocks beta cell apoptosis. 300,000 compounds, 0.8% hits. INS-1E cytokine-induced death, ATP luminescence, 48 h; percent of positive-control rescue, neutral wells zero. protection from apoptosis, % (no concentration beside the values);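 active = Every replicate reaches about 75%, or at least half do and their mean reaches it too, limit read from the data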;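 also: 0% = cytokine-treated negative control wells and 100% = positive control rescue; higher means more ATP so stronger rescue from cytokine killing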
# PP1 counter: counter-screen for PP5 inhibitors: inhibitors of human PP1-alpha | P62136 | purified PP1alpha, OMFP fluorescence | inhibition, % at 6.7 µM | 320,000 compounds, 0.9% hits;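 active = inhibition above the mean inhibition of all tested compounds plus 3 SD, computed separately for each screening campaign, cut at about 15% in these data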
# Calb FLC: C. albicans growth modulation with fluconazole | C. albicans CaCi-2 (fluconazole-resistant clinical isolate) + fluconazole, Alamar Blue growth, 48 h | AID 1979 | 300,000 compounds, 0.57% hits | growth inhibition, % (no concentration beside the values);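 active = growth inhibition above about 58% in most replicates, limit read from the data, passing the limit was not always enough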;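 also: all wells also contain fluconazole at 8 µg/ml as a sub-toxic cotreatment; 0% = median of DMSO wells and 100% = median of geldanamycin control wells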
# CSC inhib: blocks cancer stem cells; AID 2717; cancer stem cell-like cells viability, luminescence; inhibition, % at 7.5 µM; 300,000 compounds, 1.1% hits; in the data active = inhibition above about 75%; tested in HMLE shEcad cells
# PP5 inh: PP5 (human) phosphatase inhibition; P53041; purified PP5c, OMFP substrate fluorescence; inhibition, % at 6.7 µM; 320,000 compounds, 0.18% hits; AID 1987;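 active = inhibition above the campaign's mean inhibition across all tested compounds plus 3 SD, cut at about 9.5% in these data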;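 also: 0% = DMSO only and 100% = 100 µM cantharidin control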
# * = called active by the depositor; u = inconclusive; x = no result given.
SMILES,Mdm2-MdmX inh,Beta apoptosis,PP1 counter,Calb FLC,CSC inhib,PP5 inh
Cc1ccccc1OCC(=O)NNC(=S)NC(=O)c1ccco1,8,6,17*,-2,x,0
COc1ccccc1N1CCN(C(=O)CSc2nc3ccccc3[nH]2)CC1,-10,-1,17*,6,5,4
O=C(CCc1nnc2ccc(N3CCC4(CC3)OCCO4)nn12)NCc1ccccc1Cl,10,-4,-4,-1,-13,4
CCONc1ncnc2nonc12,-26,-8,-1,u,0,1
CN1CCN(C2=C(NS(=O)(=O)c3cccs3)C(=O)c3ccccc3C2=O)CC1,13,93*,-7,23,8,2
CS/C(=N\S(=O)(=O)c1cccs1)Nc1ccc(F)c(Cl)c1,6,4,0,95*,0,1
NC(=O)N1CCC2(CC1)NC(=O)N(c1ccccc1)N2,11,2,-3,109*,-3,0
CC(C)(CN1CCN(C(c2ccccc2)c2ccccc2)CC1)NS(=O)(=O)c1ccccc1,6,15,0,-1,98*,1
Cc1ccc(-n2c(SCC(=O)Nc3ccc4c5c(cccc35)CC4)nc(O)cc2=O)cc1,13,-8,16*,24,1,2
O=C(O)COc1ccc(/C=C2/SC(=S)N(Cc3ccccc3)C2=O)cc1,23,-4,15*,6,3,2
Clc1ccc(N/N=C/c2cccnc2)cc1,-3,-3,1,1,85*,-5
Cc1ccc(-c2csc(Nc3ccc(C(=O)O)cc3)[n+]2Cc2ccccc2)cc1,18,9,-5,-3,41,-1
CCN1C(=O)[C@H]2[C@H]3CN=C(SCc4ccc(C#N)cc4)N3[C@@](Cc3ccccc3)(C(=O)OC)[C@H]2C1=O,6,x,x,x,x,x
N#C/C(=C\Nc1ccccc1O)c1nc2ccccc2o1,x,8,2,-9,49,8
O=C(NCC1CCCO1)c1ccc(NC(=O)c2ccc([N+](=O)[O-])cc2)cc1 (configuration not stated),19,3,-4,-3,1,2
C=C[C@@H]1c2c(F)cccc2N(S(=O)(=O)c2ccc(C)cc2)[C@H](c2ccc(OC(C)=O)cc2)C1(C#N)C#N,37,-1,5,x,112*,3
O=C(NCc1ccc(Cl)cc1)c1cccc(NC(=O)c2ccccc2)c1,29,11,1,-10,111*,1
COc1ccc(CN(C)Cc2nc3scc(-c4ccccc4)c3c(=O)[nH]2)cc1OC,-1,5,1,2,-1,4
CC(C)NC(=O)NC(=O)COC(=O)c1cccc(S(=O)(=O)N2CCCCC2)c1,15,4,0,1,-7,-2
C=C1c2cccc(O)c2C(O)=C2C(=O)[C@]3(O)C(O)=C(C(N)=O)C(=O)[C@@H](N(C)C)[C@@H]3[C@@H](O)[C@H]12,-12,-2,50*,-4,-15,1
O=C1c2ccccc2C(=O)N1c1ccc(Cc2ccncc2)cc1,9,-4,3,6,-8,-1
COC(=O)c1c(-c2ccc(OC)cc2)oc2ccc(-c3cc(OC)c(OC)c(OC)c3)cc12,18,2,3,-10,100*,2
COc1cccc(C2C(C(=O)c3cc4ccccc4o3)=C(O)C(=O)N2c2cc(C)on2)c1 (configuration not stated),11,2,25*,49,-13,0
COc1ccc(/C=C/C(=O)c2ccncc2)c2ccccc12,35,100*,2,35,176*,3
Cc1ccc(N2C(=O)N3[C@H](c4ccc(Cl)cc4)[C@@H]4C(=O)N(C5CCCCC5)C(=O)[C@@H]4[C@]3(Cc3ccccc3)C2=O)cc1,22,0,9,4,-5,5
Cc1cc(CN(C)C(=O)CC2C(=O)NCCN2Cc2ccc(-c3ccccc3)cc2)on1 (configuration not stated),3,-5,2,0,-6,3
OCCN1CCN(CCCc2c3c(cc4c2CCC4)CCC3)CC1,11,-7,-2,-3,95*,0
Cc1cccn2c(CN[C@H]3CCCCNC3=O)c(C(=O)N3CCOCC3)nc12,-1,-7,-2,-24,4,0
Cc1ccc(S[C@@H](CCN2CC[C@H](C)CCC2=O)c2ccccc2)cc1,-3,-1,4,2,40,5
CCOc1ccc(/C=N/NC(=O)C(=O)N2CCCCCC2)c2ccccc12,13,x,x,-2,x,x
